As a reminder, the AC50 is the concentration giving half of the maximal activity seen.

Our source for the outcome and AC50 values is PubChem BioAssay (EPA / NIEHS).

The structures appear in SMILES notation. Activity calls are given as the source filed them. Rule for the calls: active = hit-call score of the fitted dose curve at least 0.9, where 1 is the maximum; inactive = score below 0.9.

The nature of test [1]: ATG_DR4_LXR_CIS: Attagene CIS-FACTORIAL HepG2 Assay for human Liver X Receptor (LXR), DR4 submotif (AID 2282929). As to conditions: HepG2 Attagene DR4 cis-reporter, mRNA transcription; actives raise or lower the signal. In a few lines: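 HepG2 cells were transiently transfected with multiple cis-regulated reporter units and dosed for 24 hours. The DR4 reporter mRNA was quantified by RT-PCR, 6-FAM labelling and capillary electrophoresis. Bidirectional fits used DMSO as baseline.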

The target in test [2] is Aryl hydrocarbon receptor (Homo sapiens) (UniProt P35869). Nature of the test: ATG_Ahr_CIS: Attagene CIS-FACTORIAL HepG2 Assay for human Aryl Hydrocarbon Receptor (Ahr) (AID 2282930). As to conditions: HepG2 AhR cis-factorial reporter transcription; actives raise or lower the signal. In a few lines: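 Transient MRTU transfection of HepG2 → 24 h compound exposure → total RNA, oligo(dT) RT → PCR, 6-FAM extension, HpaI cut → CE fluorescence. DMSO = baseline; bidirectional curve fit.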
Aryl hydrocarbon receptor (Homo sapiens), sequence (P35869 whole entry, looked up): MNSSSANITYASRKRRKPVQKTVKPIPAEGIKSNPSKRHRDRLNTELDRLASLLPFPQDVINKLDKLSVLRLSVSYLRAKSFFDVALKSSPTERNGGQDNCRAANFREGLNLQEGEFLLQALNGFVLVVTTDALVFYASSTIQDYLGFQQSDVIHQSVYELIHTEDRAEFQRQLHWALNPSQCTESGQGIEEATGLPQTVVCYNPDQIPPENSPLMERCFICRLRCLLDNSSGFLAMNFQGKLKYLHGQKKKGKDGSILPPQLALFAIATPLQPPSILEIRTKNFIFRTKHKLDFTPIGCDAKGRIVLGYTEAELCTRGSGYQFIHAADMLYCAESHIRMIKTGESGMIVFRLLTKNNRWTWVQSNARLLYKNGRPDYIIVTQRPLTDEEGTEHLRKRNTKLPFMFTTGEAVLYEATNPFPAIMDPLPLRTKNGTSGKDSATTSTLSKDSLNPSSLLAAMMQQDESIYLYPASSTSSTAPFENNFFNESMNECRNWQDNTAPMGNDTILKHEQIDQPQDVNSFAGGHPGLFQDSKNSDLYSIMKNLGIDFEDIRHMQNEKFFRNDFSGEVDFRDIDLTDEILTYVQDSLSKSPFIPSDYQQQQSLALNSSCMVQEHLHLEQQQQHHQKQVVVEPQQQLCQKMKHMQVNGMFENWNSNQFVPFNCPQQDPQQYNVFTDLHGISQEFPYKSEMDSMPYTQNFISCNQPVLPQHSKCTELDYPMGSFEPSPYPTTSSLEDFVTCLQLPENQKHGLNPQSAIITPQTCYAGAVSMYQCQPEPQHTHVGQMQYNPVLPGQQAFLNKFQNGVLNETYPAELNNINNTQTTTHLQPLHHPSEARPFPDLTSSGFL

Test [3] is described as follows: ATG_AP_1_CIS: Attagene CIS-FACTORIAL HepG2 Assay for human Activator Protein 1 (AP-1) (AID 2282931). As to conditions: HepG2 Attagene cis-factorial AP-1 reporter mRNA; actives raise or lower the signal. The method in brief: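 HepG2 cells transiently transfected with cis-element-driven reporter transcription units, dosed for 24 hours. Reporter mRNA measured by RT-PCR, 6-FAM labelling, HpaI digestion and capillary electrophoresis. Bidirectional fitting against DMSO baseline.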

The nature of test [4]: ATG_AP_2_CIS: Attagene CIS-FACTORIAL HepG2 Assay for human Activator Protein 2 (AP-2) (AID 2282932). Conditions: HepG2 AP-2 cis-reporter, Attagene transcription factor profiling; actives raise or lower the signal. In a few lines:
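Endogenous transcription factor activity is reported through transfected multiplex reporter constructs in HepG2, after 24 h of compound exposure. Transcripts were quantified by RT-PCR and capillary electrophoresis of fluorescent fragments. Bidirectional fit against DMSO.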

Test [5] can be described thus: ATG_BRE_CIS: Attagene CIS-FACTORIAL HepG2 Assay for human Bone Morphogenetic Protein (BMP) Response Element (BRE) (AID 2282933). Conditions: HepG2 BMP response element reporter, Attagene transcription factor profiling; actives raise or lower the signal. The method in brief: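 A HepG2 multiplex reporter system measured inducible reporter mRNA 24 h post-dosing. Detection: RT-PCR, 6-FAM primer extension, HpaI digestion, capillary electrophoresis. Activity fitted bidirectionally relative to DMSO.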

The target of test [6] is Retinoic acid receptor alpha (Homo sapiens) (UniProt P10276). As to the kind of experiment: ATG_DR5_RAR_CIS: Attagene CIS-FACTORIAL HepG2 Assay for human Retinoic Acid Receptor Alpha (RARE), DR5 submotif (AID 2282934).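 For AC50: reporter responds to endogenous RAR alpha beta and gamma in HepG2 not RARA alone.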 As to conditions: HepG2 Attagene cis-factorial RARE DR5 reporter, mRNA; actives raise or lower the signal. In a few lines: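 Transient MRTU transfection of HepG2; 24 h compound treatment; TriZol RNA, oligo(dT) RT, PCR, FAM labelling, capillary electrophoresis. Bidirectional fit vs DMSO. Endogenous TF activity at DR5 RARE.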
Retinoic acid receptor alpha (Homo sapiens), sequence (P10276 whole entry, looked up): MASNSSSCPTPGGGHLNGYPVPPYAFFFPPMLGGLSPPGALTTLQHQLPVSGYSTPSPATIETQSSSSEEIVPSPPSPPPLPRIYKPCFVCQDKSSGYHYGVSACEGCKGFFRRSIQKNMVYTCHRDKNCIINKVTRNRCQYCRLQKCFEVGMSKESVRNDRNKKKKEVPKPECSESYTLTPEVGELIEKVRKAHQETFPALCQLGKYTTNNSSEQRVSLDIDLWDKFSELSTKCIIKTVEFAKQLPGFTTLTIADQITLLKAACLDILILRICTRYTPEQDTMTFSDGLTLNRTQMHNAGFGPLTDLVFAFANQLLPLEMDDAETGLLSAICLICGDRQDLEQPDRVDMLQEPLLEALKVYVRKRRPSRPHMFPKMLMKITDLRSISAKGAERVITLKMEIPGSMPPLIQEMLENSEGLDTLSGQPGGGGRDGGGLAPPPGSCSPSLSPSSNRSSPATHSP

Test [7] has as its target Transcription factor E2F1 (Homo sapiens) (UniProt Q01094). As to the kind of experiment: ATG_E2F_CIS: Attagene CIS-FACTORIAL HepG2 Assay for human E2F Transcription Factor 1 (AID 2282935). As to conditions: HepG2 Attagene cis-reporter, E2F reporter RNA transcripts; actives raise or lower the signal. In a few lines:
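Gain or loss of reporter transcript, fitted against DMSO, reflects E2F1-driven transcription. Transiently transfected HepG2 dosed 24 h before RNA isolation. Quantified by fluorescent RT-PCR products separated by capillary electrophoresis.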

Test [8] is described as follows: ATG_E_Box_CIS: Attagene CIS-FACTORIAL HepG2 Assay for human Enhancer Box (E-box) (AID 2282936). Conditions: HepG2 E-box cis-reporter transcription, actives raise or lower the signal. The method in brief:
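E-box-driven reporter transcripts measured in transiently transfected HepG2 after 24 h exposure: RNA reverse-transcribed, PCR-amplified, fluorescently labelled, digested and resolved by capillary electrophoresis. Gain or loss relative to DMSO.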

The nature of test [9]: ATG_M_61_CIS: Attagene CIS-FACTORIAL HepG2 Assay for M61 Transcription Factor (Internal Marker) (AID 2282937). As to conditions: HepG2 Attagene CIS-FACTORIAL M61 internal marker reporter; actives raise or lower the signal. The method in brief: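 HepG2 cells transiently transfected with multiplexed cis-promoter reporter units reporting endogenous transcription factor activity, measured 24 h after dosing. Reporter mRNA quantified by RT-PCR and capillary electrophoresis; bidirectional fit against DMSO baseline.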

The nature of test [10]: ATG_EGR_CIS: Attagene CIS-FACTORIAL HepG2 Assay for human Early Growth Response 1 (EGR1) (AID 2282938). As to conditions: HepG2 Attagene CIS-FACTORIAL EGR reporter mRNA; actives raise or lower the signal. In a few lines:
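HepG2 cells transiently transfected with cis-element-driven multiplexed reporter units, dosed for 24 h. EGR1-element reporter mRNA quantified by RT-PCR, 6-FAM labelling, HpaI digestion and capillary electrophoresis; bidirectional fit versus DMSO.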

Test [11] can be described thus: ATG_M_19_CIS: Attagene CIS-FACTORIAL HepG2 Assay for M19 Transcription Factor (Internal Marker) (AID 2282939). As to conditions: HepG2 Attagene CIS-FACTORIAL M19 internal marker reporter; actives raise or lower the signal. The method in brief: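 Chemical-treated HepG2 (24 h) with MRTU constructs; reporter transcripts detected by fluorescent RT-PCR fragment analysis on capillary electrophoresis. Internal background marker, DMSO as baseline.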

Test [12] in a line: ATG_ERE_CIS: Attagene CIS-FACTORIAL HepG2 Assay for Estrogen Response Element (ERE) (AID 2282940). As to conditions: HepG2 ERE cis-reporter, Attagene RNA transcript; actives raise or lower the signal. The method in brief:
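Human liver cells (HepG2) bearing transiently transfected, promoter-regulated reporter units were exposed 24 h. Reporter mRNA induction was detected by capillary electrophoresis of labelled RT-PCR products and fitted bidirectionally to DMSO.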

Test [13] is described as follows: ATG_Ets_CIS: Attagene CIS-FACTORIAL HepG2 Assay for human Erythroblast Transformation Specific (ETS) (AID 2282941). Conditions: HepG2 ETS cis-reporter transcription, actives raise or lower the signal. In a few lines: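 RT-PCR/capillary electrophoresis fluorescence read-out of reporter mRNA; HepG2 transient multi-reporter transfection; 24 h compound exposure; gain or loss of signal fitted bidirectionally relative to DMSO.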

Test [14] in a line: ATG_FoxO_CIS: Attagene CIS-FACTORIAL HepG2 Assay for human Forkhead box O (FoxO) (AID 2282943). Conditions: HepG2 Attagene cis-reporter, FoxO element, mRNA; actives raise or lower the signal. The method in brief:
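HepG2, transient MRTU transfection (cis element, endogenous TFs). Dose 24 h. TriZol RNA → oligo(dT) RT → PCR → 6-FAM primer extension → HpaI cut → CE. Gain/loss vs DMSO.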

Test [15] is described as follows: ATG_GATA_CIS: Attagene CIS-FACTORIAL HepG2 Assay for human GATA Binding Protein (AID 2282944). As to conditions: HepG2 GATA cis-element reporter, Attagene multiplex mRNA; actives raise or lower the signal. The method in brief: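 Transfected cis-reporter HepG2 cells were treated with chemicals for 24 hours. Total RNA was then converted to cDNA, amplified with reporter-specific primers and analysed by fluorescent capillary electrophoresis, using DMSO-treated wells as baseline.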

Test [16] can be described thus: ATG_GLI_CIS: Attagene CIS-FACTORIAL HepG2 Assay for human Zinc Finger Protein GLI1 (AID 2282945). As to conditions: HepG2, Attagene cis-factorial reporter mRNA, GLI element; actives raise or lower the signal. In a few lines:
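Bidirectional curve fits relative to DMSO, using reporter mRNA levels from RT-PCR plus capillary electrophoresis. Cells were HepG2 transiently carrying cis-regulated reporter constructs, harvested 24 h after dosing.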

In test [17] the target is Bile acid receptor (Homo sapiens) (UniProt Q96RI1). Nature of the test: ATG_IR1_CIS: Attagene CIS-FACTORIAL HepG2 Assay for human Nuclear Receptor Subfamily 1 Group H Member 4 (NR1H4), IR1 submotif (AID 2282946). Conditions: IR1 reporter transcription, actives raise or lower the signal. In a few lines: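 HepG2 cells transiently transfected with multiplexed cis-element reporter units read endogenous transcription factor activity. After 24 h compound exposure, reporter mRNA was quantified by RT-PCR, fluorescent labelling, HpaI digestion and capillary electrophoresis; bidirectional fitting versus DMSO baseline.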
Bile acid receptor (Homo sapiens), sequence (Q96RI1 whole entry, looked up): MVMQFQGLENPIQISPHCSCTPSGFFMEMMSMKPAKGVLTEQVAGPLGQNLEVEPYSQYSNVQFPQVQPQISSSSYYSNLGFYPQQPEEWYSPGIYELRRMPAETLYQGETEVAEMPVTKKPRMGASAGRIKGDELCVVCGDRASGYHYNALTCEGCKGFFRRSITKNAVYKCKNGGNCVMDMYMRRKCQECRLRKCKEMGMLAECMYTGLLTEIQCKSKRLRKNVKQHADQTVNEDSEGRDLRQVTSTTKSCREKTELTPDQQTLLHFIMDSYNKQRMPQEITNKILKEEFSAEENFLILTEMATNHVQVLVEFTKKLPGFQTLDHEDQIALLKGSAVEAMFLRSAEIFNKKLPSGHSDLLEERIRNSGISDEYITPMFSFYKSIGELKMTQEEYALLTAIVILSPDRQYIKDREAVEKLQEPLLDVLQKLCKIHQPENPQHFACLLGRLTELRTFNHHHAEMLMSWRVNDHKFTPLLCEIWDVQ

The nature of test [18]: ATG_ISRE_CIS: Attagene CIS-FACTORIAL HepG2 Assay for human Interferon Regulatory Factor 1 (IRF1) binding to an Interferon-Stimulated Response Element (ISRE) (AID 2282948). Conditions: HepG2 ISRE cis-reporter (Attagene), mRNA transcription readout; actives raise or lower the signal. In a few lines: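 Read-out: fluorescent RT-PCR products resolved by capillary electrophoresis, reporting endogenous transcription factor activity via ISRE-driven reporter mRNA in transfected HepG2 cells dosed for 24 h; gain or loss fitted relative to DMSO.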

In test [19] the target is Hepatocyte nuclear factor 3-beta (Homo sapiens) (UniProt Q9Y261). As to the kind of experiment: ATG_FoxA2_CIS: Attagene CIS-FACTORIAL HepG2 Assay for human Forkhead box A2 (FOXA2) (AID 2282942). Conditions: HepG2 cis-reporter transcription factor activity, 24 h; actives raise or lower the signal. In a few lines:
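HepG2 transiently transfected with a multiplexed cis-promoter reporter library read endogenous FOXA2 activity. After 24 h compound exposure, reporter mRNA was quantified by RT-PCR, HpaI digestion and capillary electrophoresis. Bidirectional fit against DMSO.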

The nature of test [20]: ATG_GRE_CIS: Attagene CIS-FACTORIAL HepG2 Assay for human Glucocorticoid Response Elements (GRE) (AID 2282947). As to conditions: HepG2 GRE cis-reporter, Attagene multiplex mRNA; actives raise or lower the signal. In a few lines: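 Reporter transcripts read by RT-PCR with capillary electrophoresis fluorescence after a 24 h chemical exposure of HepG2 cells transiently transfected with multiple cis-element reporter units. Gain or loss fitted against DMSO.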

Hepatocyte nuclear factor 3-beta (Homo sapiens), sequence (Q9Y261 whole entry, looked up): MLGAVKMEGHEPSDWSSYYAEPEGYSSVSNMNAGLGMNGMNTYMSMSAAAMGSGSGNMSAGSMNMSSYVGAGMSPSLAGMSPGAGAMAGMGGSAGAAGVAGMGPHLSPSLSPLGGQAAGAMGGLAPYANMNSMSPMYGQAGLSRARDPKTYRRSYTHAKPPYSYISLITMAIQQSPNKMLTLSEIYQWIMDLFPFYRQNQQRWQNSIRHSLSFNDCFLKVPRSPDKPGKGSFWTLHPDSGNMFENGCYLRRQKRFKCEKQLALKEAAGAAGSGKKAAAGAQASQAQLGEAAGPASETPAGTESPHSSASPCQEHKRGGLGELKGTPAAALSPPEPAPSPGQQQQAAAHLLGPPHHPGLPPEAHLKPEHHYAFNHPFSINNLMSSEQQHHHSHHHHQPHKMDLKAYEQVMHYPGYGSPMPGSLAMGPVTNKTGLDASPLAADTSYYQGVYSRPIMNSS
Transcription factor E2F1 (Homo sapiens), sequence (Q01094 whole entry, looked up): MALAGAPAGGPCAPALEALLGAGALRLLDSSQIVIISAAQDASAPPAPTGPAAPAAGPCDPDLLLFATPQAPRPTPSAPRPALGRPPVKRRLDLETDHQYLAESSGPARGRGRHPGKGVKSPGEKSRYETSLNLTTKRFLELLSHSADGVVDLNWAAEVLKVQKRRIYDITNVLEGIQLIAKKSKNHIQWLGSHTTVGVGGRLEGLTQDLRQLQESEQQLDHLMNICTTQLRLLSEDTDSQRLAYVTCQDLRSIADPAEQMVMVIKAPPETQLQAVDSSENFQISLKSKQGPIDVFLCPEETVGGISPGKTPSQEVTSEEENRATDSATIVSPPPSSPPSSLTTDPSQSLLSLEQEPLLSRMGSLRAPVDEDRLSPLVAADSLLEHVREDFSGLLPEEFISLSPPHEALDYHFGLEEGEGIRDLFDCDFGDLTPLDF

Turning to `Nc1cccnc1`, the molecule was classed as inactive in test [1], in [2], in test [3], in test [4], in test [5] and in test [6]. Further, the result in test [7], in test [8], in test [9], in [10], in test [11] and in test [12] was inactive. The result in test [13], in test [14], in test [15], in [16], in [17] and in test [18] was inactive.

With `Cc1ccccc1OP(=O)(Oc1ccccc1C)Oc1ccccc1C`, the concentration at half-maximal activity (AC50) in [1] is 13900 nM (active); in test [3], 17500 nM (active); in test [7], 69700 nM (active); in [12] it was 3040 nM (active); in test [18], 7000 nM (active). Also, the call in [2], in test [4], in test [5], in test [6], in [8] and in [9] was inactive. Besides, the molecule was classed as inactive in test [10], in test [11], in [13], in [19], in [14] and in test [15]. In addition, the result in test [16], in [17] and in test [20] was inactive.

Regarding `CCN(CC)C(=O)C(Cl)=C(C)OP(=O)(OC)OC`, the call in [1], in test [2], in [3], in test [4], in [5] and in [6] was inactive. Moreover, the call in test [7], in [8], in test [9], in test [10], in test [11] and in test [12] was inactive. Moreover, the outcome in [13], in test [19], in test [14], in test [15], in test [16] and in test [20] was inactive. Also, in test [18], the molecule was called inactive.

For `C=CC(=O)[O][Sn]([CH2]CCC)([CH2]CCC)[CH2]CCC`, the concentration at half-maximal activity (AC50) in [1] is 607 nM (active); in [2], 704 nM (active); in [3], 128 nM (active); in test [5] it was 217 nM (active); in [6], 22.9 nM (active); in [8], 551 nM (active). Further, the half-maximal activity concentration (AC50) was 412 nM (active) in test [10]; 14.6 nM (active) in test [12]; 694 nM (active) in test [19]; 536 nM (active) in test [15]; 602 nM (active) in test [16]; 95.6 nM (active) in test [17]. In addition, the half-maximal activity concentration (AC50) in test [20] is 412 nM (active). Also, the call in test [4], in [7], in test [9], in [11], in test [13] and in test [14] was inactive. Also, the outcome in test [18] was inactive.
